About 100 (0.027%) of roughly 370,000 compounds were called active. The call rests on the fitted dose curve; in most records, active means well fitted inhibition curve with a large enough effect in the polarisation, with a control signal flat; inconclusive means small, poorly fitted or top-dose-only effect, or effect the other way, or a change in a side signal; inactive means no such curve, though single readings can be large or run the other way; the % refers to the polarisation. The sample as a whole holds a higher share of actives than the screen did.
biological target: Transcriptional regulator ERG (Homo sapiens) (UniProt P11308); test: qHTS for Small Molecule Inhibitors of the ERG Ets/DNA interaction; settings: fluorescence polarization, His-ERG Ets domain / labelled DNA; series mostly up to 76.9 µM; FP activity, negative = inhibition: at the top concentration; on FP activity, negative = inhibition: % of control where 0% means no effect
Sequence (P11308 whole entry, looked up, the tested form may be a part): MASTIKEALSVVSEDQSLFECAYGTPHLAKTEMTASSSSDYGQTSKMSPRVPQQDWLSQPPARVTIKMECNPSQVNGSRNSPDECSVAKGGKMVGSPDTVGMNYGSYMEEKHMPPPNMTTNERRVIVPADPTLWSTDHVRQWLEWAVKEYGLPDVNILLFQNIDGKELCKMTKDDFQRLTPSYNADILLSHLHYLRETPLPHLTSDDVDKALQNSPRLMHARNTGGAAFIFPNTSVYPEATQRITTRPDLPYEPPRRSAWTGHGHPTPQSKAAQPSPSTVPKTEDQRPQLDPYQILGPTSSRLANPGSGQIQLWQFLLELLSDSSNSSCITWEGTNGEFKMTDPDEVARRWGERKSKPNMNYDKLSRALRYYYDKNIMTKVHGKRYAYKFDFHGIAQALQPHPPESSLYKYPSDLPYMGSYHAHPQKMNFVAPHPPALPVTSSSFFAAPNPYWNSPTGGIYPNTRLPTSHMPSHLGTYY
From the text: The Ets family of proteins is a family of ~30 conserved transcription factors defined by the presence of an ~85 amino acid domain referred to as the Ets domain, which mediates sequence-specific DNA binding to a core DNA element GGAA/T.The Ets family member ERG has been linked to several neoplasms. […] More extensive studies of the effects of over-expression of ERG in prostate cells have recently been carried out and have shown that over-expression of ERG results in increased invasion. […] We will carry out a high throughout screen to identify inhibitors of the interaction between ERG and DNA using a fluorescence polarization (FP) assay with a His-tagged ERG Ets domain and fluorescently-labeled DNA probes to develop small molecule inhibitors of this interaction as probes to test this hypothesis and lay the groundwork for the development of targeted therapies against ERG. NIH Molecular Libraries Probe Production Network [MLPCN] NIH Chemical Genomics Center [NCGC] Grant: NS066464 PI Name: John Bushweller, University of Virgina
1.5 ul of protein solution (1 uM ERG domain in 300mM KCl, 50mM Tris-HCl, 1mM EDTA, 1mM DTT, pH 7.5); 20 nl Control plate and compound library plate; 1.5 ul mixture of 5 nM Fluorescein-DNA and 100nM Texas-615-DNA solution in same buffer as above solution; measure fluorescence polarization sequentially for fluorescein (Excitation = 480 nm, Emission = 535s, 535p nm) and Texas red (Excitation = 555 nm, Emission = 632s, 632p nm).
Potency means the concentration at half of the fitted maximal effect.

SMILES	FP activity, negative = inhibition	Potency
CC(C)c1ccc(NC(=O)C2CCN(c3nc(-c4ccc(C(C)C)cc4)no3)CC2)cc1	2.37% (inactive)	–
CCc1nn(CC(=O)Nc2cccc(C)c2C)c(=O)c2cc3sccc3n12	13.6% (inactive)	–
COc1ccccc1NC(=O)CN1C(=O)c2ccccc2Sc2ccc(C(=O)N3CCCC3)cc21	-2.51% (inactive)	–
CCc1ccc(C(=O)CC2(O)C(=O)N(CCc3ccccc3)c3ccc(Br)cc32)cc1 (stereo not given)	-0.514% (inactive)	–
CCc1ccc(NC(=O)c2nn(-c3ccc(C)cc3)c(=O)n(C)c2=O)cc1	-0.735% (inactive)	–
O=C(Nc1ccccc1F)C(c1ccccc1)N1Cc2ccccc2C1=O (stereo not given)	-0.37% (inactive)	–
CCOC(=O)c1c(NC(=O)/C=C/c2ccc(OC)cc2)sc2c1CCC(C)C2 (stereo not given)	2.55% (inactive)	–
Cc1ccc(C)c(N2CCN(CCCNC(=O)Nc3ccc(Cl)cc3)CC2)c1	1.63% (inactive)	–
CCC1(C)CC(=O)c2c(ccc3oc(C(=O)Nc4ccc(C(C)=O)cc4)c(C)c23)O1 (stereo not given)	-5.73% (inactive)	–
COc1ccc(CNC(=O)CC2Oc3ccc(C)cc3NC2=O)cc1 (stereo not given)	1.76% (inactive)	–
COC(=O)c1cc(S(=O)(=O)N2CCN(c3cc(Cl)ccc3C)CC2)c[nH]1	-1.55% (inactive)	–
CCOC(=O)c1scc(-c2ccccc2)c1S(=O)(=O)Nc1ccccc1F	3.67% (inactive)	–
Cc1ccc(CNC(=O)CSc2c3c(nc4cc(Cl)ccc24)CCCC3)cc1	-0.34% (inactive)	–
COc1cccc2cc(/C(C)=N/NC(=O)c3ccco3)oc12	-10.8% (inactive)	–
COc1ccccc1CNC(=O)CCCn1c(=O)c2ccccc2n(CC(=O)Nc2ccc(C)cc2Cl)c1=O	9.36% (inactive)	–
COc1cc(NC(=O)Cn2nc(-c3ccc(C)c(C)c3)ccc2=O)cc(OC)c1	4.13% (inactive)	–
CCCCNC(=O)CSc1nc2cc3c(cc2c(=O)n1CCCCCC(=O)NCc1ccc2c(c1)OCO2)OCO3	-12.3% (inactive)	–
Cc1ccc(CCNC(=O)C2CCN(c3nnc(-n4cccc4CNc4ccc(C)cc4)s3)CC2)cc1	0.384% (inactive)	–
O=C(NCc1ccccc1)c1ccc2c(c1)nc1n2CCCCC1	-0.294% (inactive)	–
COc1ccc(CCNC(=O)c2ccc(-n3c(C)cc4c3CCCC4)cc2)cc1OC	-3.33% (inactive)	–
CCOC(=O)c1sc(NC(=O)/C=C/c2ccc(C(C)C)cc2)c(C(=O)OCC)c1C	-7.51% (inactive)	–
CC(=O)c1nn(-c2ccc(OC(F)(F)F)cc2)nc1Nc1ccccc1	-1.16% (inactive)	–
COc1ccc(N2CCN(c3nc(-c4ccccc4F)nc4ccccc34)CC2)cc1	-3% (inactive)	–
COc1ccccc1-c1cc2nc(C)c(CCC(=O)O)c(C)n2n1	-0.16% (inactive)	–

SMILES	FP activity, negative = inhibition	Potency
CCCN1CCc2nc(N3CCN(C)CC3)ncc2C1	1.55% (inactive)	–
CC(C)c1ccc(OCC(=O)N(Cc2ccc(N(C)C)cc2)C2CCS(=O)(=O)C2)cc1 (stereo not given)	-0.0046% (inactive)	–
Cc1cc(C)c(-c2n[nH]c3c2C(c2ccccc2F)N(CCO)C3=O)c(O)c1 (stereo not given)	-4.81% (inactive)	–
Cc1ccc(C(=O)CC2(O)C(=O)N(CCc3ccccc3)c3ccc(Br)cc32)cc1 (stereo not given)	-0.549% (inactive)	–
COc1ccc(Br)cc1C1CC(=O)Nc2c1c(C)nn2-c1nc(C)cc(C)n1 (stereo not given)	-7.83% (inactive)	–
CCOc1ccc(CNC(=O)c2cccc(Nc3nc4ccccc4n4nnnc34)c2)cc1OC	-1.27% (inactive)	–
Cc1c(CNC2CCCCC2)c(C(=O)O)c(C)n1Cc1cccc(Cl)c1	-2.9% (inactive)	–
Cc1ccc(Cl)cc1NC(=O)CCC(=O)N1CC(C)Sc2ccccc21 (stereo not given)	3.77% (inactive)	–
COc1cccc(N=C2SC(C(=O)Nc3cccc(Cl)c3)CC(=O)N2C)c1 (stereo not given)	-5.94% (inactive)	–
CCOc1cccc(CC(=O)N2CCc3c([nH]c4ccccc34)C2c2ccc(F)cc2)c1OCC (stereo not given)	1.73% (inactive)	–
CC1Cc2cc(S(=O)(=O)CCC(=O)Nc3ccc(F)c(Cl)c3)ccc2N1C(=O)C1CC1 (stereo not given)	0.16% (inactive)	–
COc1ccc(NC(=O)CCCc2nnc3n(CCC(C)C)c(=O)c4sccc4n23)c(OC)c1	3.52% (inactive)	–
O=C(Nc1ccc2nc(SCCOc3ccccc3Cl)sc2c1)c1ccco1	-0.316% (inactive)	–
COc1ccc(-c2nc(CS(=O)CC(=O)NCc3ccccn3)c(C)o2)cc1 (stereo not given)	–	35.5 µM (active)
Cc1nn2c(=O)cc(COC(=O)c3cccc(NC(=O)COc4ccccc4Cl)c3)nc2s1	8.49% (inactive)	–
O=C(CSc1n[nH]c(-c2ccccc2)n1)N1CCCCC1	8.6% (inactive)	–
O=C1N(Cc2ccccc2)c2ccc(Cl)cc2C1(O)c1c[nH]c2ccccc12 (stereo not given)	0.882% (inactive)	–
COc1ccc(OC)c(NC(=O)CSC2=Nc3ccccc3C3=NC(CC(=O)NCc4ccc(F)cc4)C(=O)N23)c1 (stereo not given)	5.04% (inactive)	–
CCOC(=O)c1[nH]c(C)c(CCC(=O)NCc2ccccc2C)c1C	-3.1% (inactive)	–
CCOc1cc(C2c3c(-c4ccc(Br)cc4)n[nH]c3C(=O)N2c2ccc(Cl)cc2)ccc1O (stereo not given)	12% (inactive)	–
CCN1C(=O)c2ccccc2S(=O)c2ccc(C(=O)NCc3ccc(F)cc3)cc21 (stereo not given)	-4.21% (inactive)	–
CN(C(=O)c1ccc2c(c1)N(Cc1cccc(Cl)c1)C(=O)c1ccccc1S2=O)C1CCCCC1 (stereo not given)	-4.59% (inactive)	–
CCCn1c(NCc2ccc(N(CC)CC)cc2)nc2ccccc21	-3.75% (inactive)	–
CCOc1ccccc1NC(=O)CN1CCCN(Cc2cccc(Cl)c2)S1(=O)=O	4.01% (inactive)	–

SMILES	FP activity, negative = inhibition	Potency
N#Cc1ccc(-c2cccs2)nc1SCc1ccc(Br)cc1	12.1% (inactive)	–
COC(=O)c1sccc1S(=O)(=O)N(CC(=O)Nc1ccc(C)c(F)c1)c1ccc(C)c(C)c1	2.23% (inactive)	–
COC(=O)c1ccc(NC(=O)c2cnn(-c3ccc(Cl)cc3)c2C2CCN(C(=O)OC(C)(C)C)CC2)cc1	2.85% (inactive)	–
CCc1ccc(NS(=O)(=O)c2ccc3[nH]cc(C(=O)NCCc4cccc(C)c4)c(=O)c3c2)cc1	-8.63% (inactive)	–
C/C(CC(=O)NC(C)(C)C)=N\NC(=O)c1ccco1	3.01% (inactive)	–
Cc1ccc(OCCSc2nc(C)c(Cc3ccccc3)c(=O)[nH]2)cc1	1.16% (inactive)	–
O=C(/C=C/c1cn(CC(O)CN2CCc3ccccc32)c2ccccc12)c1ccc(Br)cc1 (stereo not given)	-7.5% (inactive)	–
O=C1Cc2cc(S(=O)(=O)Nc3ccc(OC(F)(F)F)cc3)cc3c2N1CCC3	10% (inactive)	–
CCOc1cccc(C(=O)Nc2nnc(S(=O)(=O)N(C)c3ccc(C)cc3)s2)c1	0.655% (inactive)	–
CCOC(=O)c1ccccc1NC(=O)c1nn(-c2ccc(OC)c(Cl)c2)c(=O)c2c1c1ccccc1n2C	-3.65% (inactive)	–
CCC1=Nc2cc(C(=O)NCCCOC(C)C)ccc2Sc2ccc(C)cc21	-0.0425% (inactive)	–
COc1ccc(-c2cn3nc(N4CCC(C(=O)Nc5cccc(C)c5C)CC4)sc3n2)cc1	-1.85% (inactive)	–
COc1ccccc1NC(=O)C1=C(C)Nc2nc(SCC(=O)c3ccc(C)cc3)nn2C1c1ccccc1C (stereo not given)	-8.08% (inactive)	–
COc1ccc(CCNC(=O)c2c3c(nc4ccccc24)C(=O)N(C2CCCCC2)C3)cc1OC	0.33% (inactive)	–
O=C(NCCCO)C(=O)Nc1c2c(nn1-c1ccccc1)CSC2	6.72% (inactive)	–
Cc1ccc2oc(=O)c3cnn(CC(=O)NCc4ccccc4Cl)c3c2c1	-1.05% (inactive)	–
CCOC(=O)c1cc2c(=O)n3ccccc3nc2n(CCCOC)c1=NC(=O)C(C)(C)Oc1ccc(Cl)cc1	-23.1% (inactive)	–
COC(=O)c1scc(-c2ccccc2)c1S(=O)(=O)Nc1ccccc1	0.898% (inactive)	–
Cc1ccccc1C(=O)NCc1nc(-c2ccc(Cl)cc2)no1	-2.03% (inactive)	–
Cc1oc(-c2ccccc2F)nc1CN1CCC(C(=O)NCCc2ccc(Cl)cc2)CC1	-1.13% (inactive)	–
CCN(CC)CCNC(=O)CN1N=C(c2ccc(OC)cc2)CCC1=O	-3.32% (inactive)	–
CCOC(=O)c1ccc(CN(Cc2ccccc2)S(=O)(=O)c2ccc(Cl)cc2)cc1	0.277% (inactive)	–
COc1ccc(Cn2ccc3nc(C)c(C(=O)Nc4ccc(C)c(F)c4)cc3c2=O)cc1	-3.4% (inactive)	–
COc1cccc(-c2nnc(SCC(=O)N3CCC(C)CC3)o2)c1	1.34% (inactive)	–

SMILES	FP activity, negative = inhibition	Potency
COc1ccc(C)cc1NC(=O)COCc1cc(-c2cccs2)on1	8% (inactive)	–
CCOC(=O)c1ccc2c(c1)N(Cc1cccc(OC)c1)C(=O)c1ccccc1S2(=O)=O	-4.86% (inactive)	–
CCOc1ccccc1CNC(=O)c1ccc(-n2c(C)cc3c2CCC(C)C3)cc1 (stereo not given)	5.18% (inactive)	–
Cc1ccc(C)c(CNC(=O)c2cc3ccccn3n2)c1	-10.3% (inactive)	–
Cc1ccc(C(=O)NCCSc2c(C)[nH]c3ccccc23)cc1C	-6.47% (inactive)	–
CCc1nc(-c2cc(S(=O)(=O)N3CCN(c4ccc(OC)cc4)CC3)ccc2OC)no1	-3.39% (inactive)	–
O=C1CN(C(=O)Nc2ccccc2C(F)(F)F)C(c2ccccc2)c2c(sc3c2CCCC3)N1 (stereo not given)	6.74% (inactive)	–
COc1cccc2c1C(=O)c1c(O)c3c(c(O)c1C2=O)CC(O)(C(C)=NNC(=O)c1ccc(Cl)c(Cl)c1)CC3OC1CC(N)C(O)C(C)O1 (stereo not given)	–	2.51 µM (active)
Cc1nn(-c2ccc(N3CCCCC3)nn2)c(C)c1CCC(=O)NCc1ccccc1F	-5.53% (inactive)	–
CCOc1ccc(C2C(=O)N(C3CCCCC3)CC(=O)N2CCC2=CCCCC2)cc1OC (stereo not given)	-1.03% (inactive)	–
Cc1ccc(-n2ncc3c(NCCCn4ccnc4)ncnc32)cc1Cl	-1.49% (inactive)	–
O=C(Cn1c(=O)n(-c2ccc(F)cc2)c(=O)c2sccc21)Nc1cccc(C(F)(F)F)c1	-2.35% (inactive)	–
O=C(/C=C/c1ccccc1)Nc1cc(-c2nc3cc(Cl)ccc3o2)ccc1Cl	4.72% (inactive)	–
CCOc1ccccc1NC(=O)CN1CCN(S(=O)(=O)c2ccc(Br)cc2)CC1	2.57% (inactive)	–
COc1ccc(NC(=O)CSC2=Nc3ccccc3C3=NC(CC(=O)NCc4ccccc4OC)C(=O)N23)cc1Cl (stereo not given)	-0.573% (inactive)	–
Cc1ccccc1CNC(=O)C1CCCN(S(=O)(=O)N(C)c2ccc(F)cc2)C1 (stereo not given)	-3.29% (inactive)	–
Cc1ccc(C)c(Oc2c(C(F)(F)F)oc3c(CN4CCN(C)CC4)c(O)ccc3c2=O)c1	1.61% (inactive)	–
Fc1ccccc1Oc1ncnc2c1oc1ccccc12	-0.355% (inactive)	–
CC1CCN(C(=O)Cn2c(=O)n(-c3ccc(Cl)cc3)c(=O)c3c4c(sc32)CCC4)CC1	4.19% (inactive)	–
COc1ccc(OC)c(CNC(=O)Cn2nc(C)c3c(C)n(-c4ccccc4)nc3c2=O)c1	3.15% (inactive)	–
O=C(NCc1ccc2c(c1)CCN2C(=O)c1ccccc1)Nc1cc(F)ccc1F	-0.322% (inactive)	–
CCOc1ccc(-c2nonc2NC(=O)c2oc3ccc(C)cc3c2C)cc1OCC	0.0958% (inactive)	–
CC1=C(C(=O)OCC(C)C)C(c2ccc(OCc3ccccc3)cc2)N2C(=O)CCSC2=N1 (stereo not given)	-0.84% (inactive)	–
